Source: PubChem BioAssay
Activity calls are given as the source filed them.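 The calls were made as follows, unless noted: active = inhibition of the reporter signal at or above 50%; inactive = inhibition below 50%.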

Legend:
[1] = inhibitors of TNFa-induced NFkB p65 translocation, primary screen, imaging, HUVEC, MLSMR starter and 10KST1 sets (AID 438;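 active = inhibition above 20% together with a positive visual image hit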;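 also: compound added about 3h40 before a 20 min TNFalpha stimulation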;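 as to inhibition: signal is the nuclear over cytoplasmic p65 intensity ratio per well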); conditions: HUVEC TNFa-induced p65 nuclear translocation; cell count: measured here: nuclei count (cytotoxicity indicator), at 2.08 µM; inhibition: at 2 µM, stronger effect = higher value, 0% TNFa-plus-vehicle, 100% no-TNFa wells
[2] = reduction of polyQ htt aggregates in cells – imaging, exon1htt(103Q)mCFP cells, high-content imaging, primary screen (AID 483;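 active = visual image review flags a hit and inhibition of aggregation exceeds 20%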;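 also: compound exposure lasted 3 days before fixation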;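 as to nuclei count: percent of the per-plate median nuclei count of sample wells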); conditions: exon1htt(103Q)mCFP cell line, aggregate imaging, at 2 µM; inhibition of aggregation: stronger effect = higher value; nuclei count: measured here: cell count, toxicity
[3] = endothelial E-selectin expression blockers – imaging, HUVEC, immunofluorescence, MLSMR starter and 10KST1 sets, primary screen (AID 487;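 active = visually confirmed hit in the image check and inhibition above 20%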;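 as to inhibition: signal is fraction of cell area covered by stained E-selectin grains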;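 as to nuclei count: 100% = median nuclei count of all wells on the same plate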); conditions: HUVEC TNFalpha-induced E-selectin immunofluorescence imaging, at 2 µM; inhibition: stronger effect = higher value; nuclei count: measured here: cell number, toxicity
[4] = molecular target: Voltage-gated potassium channel subunit beta-2 (Rattus norvegicus) (UniProt P62483); assay: inhibitors of rat Kvbeta2 reductase activity – biochemical, NADPH fluorescence, primary screen (AID 622;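 active = fluorescence slope higher than the sample average by over 3 SD, cut at about -0.22 in these data, passing the limit was not always enough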;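 also: slope of raw intensity against log time taken from 70 to 1610 s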); conditions: recombinant KvBeta, 4-cyanobenzaldehyde reduction, at 10 µM, stronger effect = higher value
Sequence of Voltage-gated potassium channel subunit beta-2 (Rattus norvegicus) (P62483 whole entry, looked up): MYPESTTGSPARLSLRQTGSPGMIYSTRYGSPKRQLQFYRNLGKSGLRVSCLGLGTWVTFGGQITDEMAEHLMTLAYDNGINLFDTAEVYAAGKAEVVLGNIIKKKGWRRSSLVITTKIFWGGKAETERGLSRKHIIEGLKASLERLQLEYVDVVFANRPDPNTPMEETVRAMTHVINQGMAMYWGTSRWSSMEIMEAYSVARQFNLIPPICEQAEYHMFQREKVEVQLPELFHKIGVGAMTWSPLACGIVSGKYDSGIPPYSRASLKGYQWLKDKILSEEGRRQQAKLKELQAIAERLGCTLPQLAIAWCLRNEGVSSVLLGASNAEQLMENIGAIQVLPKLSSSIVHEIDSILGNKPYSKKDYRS

[5] = molecular target: Voltage-gated potassium channel subunit beta-2 (Rattus norvegicus) (UniProt P62483); assay: enhancers of rat Kvbeta2 NADPH turnover – biochemical, NADPH fluorescence, primary screen (AID 623;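 active = NADPH fluorescence slope more negative than the mean of all samples by about 3 SD, 99.7% confidence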;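 also: fluorescence intensity change per second fitted from 20 to 320 s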); conditions: Recombinant KvBeta, NADPH fluorescence decrease slope, 10 min; at 10 µM; stronger effect = lower value
[6] = molecular target: Alpha-2C adrenergic receptor (Homo sapiens) (UniProt P18825); assay: compounds altering alpha2C-coupled GIRK flux – cell-based, HEK293 alpha2C/GIRK1/2, thallium flux, primary screen (AID 624;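 active = fluorescence slope after compound addition differing from the mean of all screened samples at 99.7% confidence, in either direction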;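 also: slope of fluorescence ratio to pre-addition baseline per second over 15 to 24 s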); conditions: thallium flux BTC fluorescence, at 10 µM, actives lie on both sides
Sequence of Alpha-2C adrenergic receptor (Homo sapiens) (P18825 whole entry, looked up): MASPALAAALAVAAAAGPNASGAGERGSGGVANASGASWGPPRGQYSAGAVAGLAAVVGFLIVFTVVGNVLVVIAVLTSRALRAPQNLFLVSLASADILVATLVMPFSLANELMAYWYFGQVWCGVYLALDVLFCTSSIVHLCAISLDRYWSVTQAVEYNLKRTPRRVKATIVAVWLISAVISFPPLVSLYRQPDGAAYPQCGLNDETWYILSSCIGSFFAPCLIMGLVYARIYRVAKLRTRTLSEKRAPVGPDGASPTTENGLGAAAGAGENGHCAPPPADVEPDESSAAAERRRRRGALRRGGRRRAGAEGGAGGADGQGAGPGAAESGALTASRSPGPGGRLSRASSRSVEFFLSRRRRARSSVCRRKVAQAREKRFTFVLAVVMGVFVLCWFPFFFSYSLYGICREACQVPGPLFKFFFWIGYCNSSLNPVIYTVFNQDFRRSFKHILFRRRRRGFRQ

[7] = blockers of RIG-like receptor reporter activation – cell-based, Sendai virus stimulus, luciferase, 10K MLSCN set, TLR/RLR signaling modifier project, primary screen (AID 602276;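 active = inhibition at or above 50% at 10 µM; inactive = inhibition below 50%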;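 also: firefly luciferase from ISG56 promoter only with Renilla not read in this screen; 0% = Sendai virus plus DMSO and 100% = medium plus DMSO without virus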); conditions: HEK293 RL24 IRF3 luciferase reporter, at 10 µM, stronger effect = higher value
[8] = TLR3 IRF3 reporter activation blockers – cell-based, poly I:C stimulus, luciferase, 10K MLSCN set, primary screen (AID 602277); conditions: HEK293-TLR3 RL24 IRF3 luciferase reporter, at 10 µM, stronger effect = higher value

With COC(=O)c1sccc1NC(=O)c1csc(C)c1 the cell count [1] was 406, the inhibition [1] was -5.4% (inactive) and the inhibition of aggregation [2] was 0.6% (inactive). For the same compound, the nuclei count [2] was 88%, the inhibition [3] was -42.1% (inactive) and the nuclei count [3] was 123%. The fluorescence slope [4] was -0.384 (inactive), the NADPH fluorescence slope [5] was -0.000107 (inactive) and the slope [6] was 0.00657 (inactive). For the same compound, the inhibition [7] was 18.7% (inactive) and the inhibition [8] was 36.8% (inactive).
In the case of CCn1nc(CC(=O)Nc2nnc(CC(=O)N3CCCCC3)s2)c2ccccc2c1=O, the cell count [1] is reported as 385, the inhibition [1] is reported as 0.2% (inactive) and the inhibition of aggregation [2] is reported as 2.9% (inactive). The nuclei count [2] was 104%, the inhibition [3] was -289% (inactive) and the nuclei count [3] was 95.9%. The fluorescence slope [4] was -0.437 (inactive), the NADPH fluorescence slope [5] was -2.5e-05 (inactive) and the slope [6] was 0.00348 (inactive). The inhibition [7] was 8.15% (inactive) and the inhibition [8] was 25.2% (inactive).
In the case of O=C(Nc1sc2c(c1C(=O)NCc1ccco1)CCCC2)c1ccc2c(c1)OCO2, the cell count [1] is reported as 563, the inhibition [1] is reported as -10.1% (inactive) and the inhibition of aggregation [2] is reported as 2.5% (inactive). The nuclei count [2] was 103%, the inhibition [3] was -56% (inactive) and the nuclei count [3] was 117%. For the same compound, the fluorescence slope [4] was -0.517 (inactive), the NADPH fluorescence slope [5] was 3.8e-06 (inactive) and the slope [6] was 0.00669 (inactive). For the same compound, the inhibition [7] was -29.8% (inactive) and the inhibition [8] was -179% (inactive).
For CCN(CC)CCN1C(=O)c2oc3ccc(F)cc3c(=O)c2C1c1ccncc1 (centres undefined), the cell count [1] was 598, the inhibition [1] was -12.9% (inactive) and the inhibition of aggregation [2] was -2.9% (inactive). For the same compound, the nuclei count [2] was 102%, the inhibition [3] was -5.7% (inactive) and the nuclei count [3] was 111%. For the same compound, the fluorescence slope [4] was -0.536 (inactive), the NADPH fluorescence slope [5] was -4.3e-05 (inactive) and the slope [6] was 0.00733 (inactive). For the same compound, the inhibition [7] was 15.9% (inactive) and the inhibition [8] was 44.8% (inactive).
With Cc1cc(C)c2[nH]c(=O)c(C(c3nnnn3Cc3ccc4c(c3)OCO4)N3CCC(C)CC3)cc2c1 (centres undefined) the cell count [1] was 716, the inhibition [1] was -1.6% (inactive) and the inhibition of aggregation [2] was 2.1% (inactive). For the same compound, the nuclei count [2] was 98.1%, the inhibition [3] was 70% (inactive) and the nuclei count [3] was 73.2%. For the same compound, the fluorescence slope [4] was -0.428 (inactive), the NADPH fluorescence slope [5] was 6.4e-06 (inactive) and the slope [6] was 0.0051 (inactive). The inhibition [7] was -4.82% (inactive) and the inhibition [8] was 18.2% (inactive).
With O=C(O)CN1C(=O)C2(OCCCO2)c2ccccc21 the cell count [1] was 542, the inhibition [1] was -5.7% (inactive) and the inhibition of aggregation [2] was -4.1% (inactive). The nuclei count [2] was 96.1%, the inhibition [3] was -0.7% (inactive) and the nuclei count [3] was 124%. The fluorescence slope [4] was -0.538 (inactive), the NADPH fluorescence slope [5] was 6.1e-05 (inactive) and the slope [6] was 0.0059 (inactive). For the same compound, the inhibition [7] was 17% (inactive) and the inhibition [8] was 18.6% (inactive).
With Fc1ccc(Cn2nnc(-c3ccc(CN4CCOCC4)cc3)n2)cc1 the cell count [1] was 299, the inhibition [1] was 4.3% (inactive) and the inhibition of aggregation [2] was 11.5% (inactive). The nuclei count [2] was 102%, the inhibition [3] was 9.3% (inactive) and the nuclei count [3] was 117%. The fluorescence slope [4] was -0.44 (inactive), the NADPH fluorescence slope [5] was -1.1e-05 (inactive) and the slope [6] was 0.00406 (inactive). The inhibition [7] was -2.6% (inactive) and the inhibition [8] was -37.2% (inactive).
For O=C(Nc1ccon1)c1csc2c1CCCC2, the cell count [1] was 332, the inhibition [1] was 1.2% (inactive) and the inhibition of aggregation [2] was -60% (inactive). For the same compound, the nuclei count [2] was 104%, the inhibition [3] was -52.8% (inactive) and the nuclei count [3] was 107%. The fluorescence slope [4] was -0.396 (inactive), the NADPH fluorescence slope [5] was -5.9e-05 (inactive) and the slope [6] was 0.00515 (inactive). The inhibition [7] was -0.246% (inactive) and the inhibition [8] was 11.9% (inactive).
With O=C(Cn1nc(Cc2ccncc2)c2ccccc2c1=O)N1CCN(C(=O)c2ccco2)CC1 the cell count [1] was 780, the inhibition [1] was -7.3% (inactive) and the inhibition of aggregation [2] was -29.3% (inactive). For the same compound, the nuclei count [2] was 110%, the inhibition [3] was -15.2% (inactive) and the nuclei count [3] was 112%. The fluorescence slope [4] was -0.58 (inactive), the NADPH fluorescence slope [5] was -2.7e-05 (inactive) and the slope [6] was 0.0062 (inactive). The inhibition [7] was -0.346% (inactive) and the inhibition [8] was 21.1% (inactive).
